The results in this text go back to PubChem BioAssay.

SMILES strings stand for the structures. The source made the active and inactive calls. Unless noted, no rule for the calls is given here.

For experiment [1], the system named is Wnt5a (protein binding on small-molecule microarray). The experiment is described as follows: Wnt5a binders on small-molecule microarray, primary screen, biophysical, 635/667 nm fluorescence (AID 1142).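 Also: fluorescence read at 667 nm with signal to noise per printed feature.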 The conditions noted are these: 635 nm fluorescence, higher = more signal.
Experiment [2] can be described thus: cell viability in Huh7 cells, primary screen, cytotoxicity control for HCV replication inhibitor project, CellTiter-Glo luminescence, basal, 48 h (AID 1143).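 Also: Huh7 hepatoma cells carrying a hepatitis C replication reporter with no stimulus; test concentration not given here.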 The conditions noted are these: Huh7 HCV replicon, higher = more signal, called active from +8 up or from −8 down. In general terms: In ATP-based viability assays light output follows the ATP content of the culture.

Experiment [3] is described as follows: P. aeruginosa biofilm formation inhibitors, primary screen, PAO1 strain, BacTiter-Glo luminescence, LB-PBS (AID 1144). The settings on record: 12 h, higher = more signal.
The nature of experiment [4]: CREB reporter modulators without forskolin, primary screen, cell-based, PC12, CRE-LacZ reporter, unstimulated (AID 1145). The settings on record: no forskolin, luminescence, 4.5 h, higher = more signal, called active from +8 up or from −8 down.
A short description of experiment [5]: CREB reporter modulators under forskolin, primary screen, cell-based, PC12, CRE-LacZ reporter, forskolin-stimulated (AID 1146).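 Also: PC12 cells with 6xCRE LacZ reporter stimulated by forskolin 10 µM; beta-galactosidase reporter signal reflecting CREB driven transcription.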 The settings on record: luminescence, 4.5 h, higher = more signal, called active from +8 up or from −8 down.
Experiment [6] addresses Streptavidin (Streptomyces avidinii) (UniProt P22629). The experiment is described as follows: streptavidin binders on small-molecule microarray, primary screen, artefact control for SMM compound annotation, biophysical, 635/667 nm fluorescence (AID 1147).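 Also: signal reflects streptavidin binding to arrayed compounds as a control protein.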 The settings on record: streptavidin binding, higher = more signal.
Experiment [7] can be described thus: small-molecule binders of probe aInhba, primary screen, biochemical, small-molecule microarray, 635/667 nm fluorescence (AID 1148).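 Also: score merges 667nm spot fluorescence with signal-to-noise for antibody binding to printed compounds.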 The settings on record: higher = more signal.
In experiment [8] the target is Torsin-1A (Homo sapiens) (UniProt O14656). Kind of experiment: torsin A binders from cell lysate, primary screen, small-molecule microarray, wild-type, 635/667 nm (AID 1149). The conditions noted are these: COS7 hTOR1A-WT lysate, 635 nm fluorescence, higher = more signal.
Experiment [9] shares this target. Kind of experiment: small-molecule binders of mutant TOR1A in lysate, primary screen, cell lysate, small-molecule microarray, COS7 lysate, 635/667 nm fluorescence (AID 1150).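 Also: score pools 667 nm emission and signal to noise measuring lysate protein binding.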 The conditions noted are these: COS7 hTOR1A mutant lysate, 635 nm fluorescence, higher = more signal.
Experiment [10] relates to Sonic hedgehog protein (Shh). Kind of experiment: small-molecule binders of Shh protein, primary screen, biochemical, small-molecule microarray, 635/667 nm fluorescence (AID 1151).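 Also: Shh protein binding to compounds spotted on small-molecule microarray slides; score combines spot fluorescence intensity with signal-to-noise across triplicate slides.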 The settings on record: small-molecule microarray binding, 635 nm fluorescence; higher = more signal.
A short description of experiment [11]: E. coli DRC41 culture turbidity changes, primary screen, E. coli filamentation inducer project, strain DRC41, OD650, 48 h (AID 1152).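 Also: E. coli MC1000 strain DRC41 lacking acrAB efflux pump and sulA.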 The conditions noted are these: E. coli DRC41 (acrAB sulA), higher = more signal, called active from +8 up or from −8 down.
A short description of experiment [12]: small-molecule binders of probe aLefty1, primary screen, biochemical, small-molecule microarray, 635/667 nm fluorescence (AID 1153).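 Also: score merges spot fluorescence with signal-to-noise ratio from the scanned slide images.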 The settings on record: higher = more signal.
Experiment [13] in a line: PSAC antagonists in infected red cells, primary screen, cell-based, P. falciparum Indochina, OD700, 1 h (AID 1154). The conditions noted are these: P. falciparum Indochina infected RBC osmotic lysis, higher = more signal, called active from +8 up or from −8 down.
The nature of experiment [14]: PSAC antagonists in infected red cells, primary screen, cell-based, P. falciparum Indochina, OD700, 2 h (AID 1155).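 Also: lysis reports solute entry through the parasite surface anion channel PSAC; channel blockers reduce lysis of infected cells.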 The settings on record: P. falciparum Indochina infected erythrocytes, osmotic lysis OD700; higher = more signal, called active from +8 up or from −8 down.
A short description of experiment [15]: osmotic lysis modulators in infected erythrocytes, primary screen, PSAC antagonist project, cell-based, P. falciparum Indochina, OD700, 3 h (AID 1156). The conditions noted are these: higher = more signal, called active from +8 up or from −8 down.
Experiment [16] can be described thus: PSAC antagonists in infected red cells, primary screen, cell-based, P. falciparum Indochina, OD700, 18 h (AID 1157). The settings on record: P. falciparum Indochina infected erythrocytes, osmotic lysis OD700, 18 h; higher = more signal, called active from +8 up or from −8 down.
Experiment [17] can be described thus: modulators of S6 phosphorylation in cells, primary screen, cell-based, A549, cytoblot, luminescence, serum-stimulated (AID 1158).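 Also: serum-stimulated A549 lung adenocarcinoma cells; signal is phosphorylated S6 detected by cytoblot immunostaining with HRP secondary.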 The conditions noted are these: A549 phospho-S6 cytoblot, 5 h, higher = more signal.
Experiment [18] deals with NADPH oxidase 2 (Homo sapiens) (UniProt P04839). The experiment is described as follows: NOX2-dependent H2O2 signal modulators, primary screen, NOX inhibitor project, cell-based, HEK293-NOX2, PMA-stimulated, Amplex Red fluorescence (AID 1159). Also: test concentration not given here. The settings on record: 45 min, higher = more signal, called active from +8 up or from −8 down.
The target in experiment [19] is NADPH oxidase 4 (Homo sapiens) (UniProt Q9NPH5). Kind of experiment: NOX4-dependent H2O2 signal modulators, primary screen, NOX inhibitor project, cell-based, HEK293-NOX4, tetracycline-induced, Amplex Red fluorescence (AID 1160). The conditions noted are these: 45 min, higher = more signal, called active from +8 up or from −8 down.
For experiment [20], the target named is NADPH oxidase 5 (Homo sapiens) (UniProt Q96PH1). Kind of experiment: NOX5-dependent H2O2 signal modulators, primary screen, NOX inhibitor project, cell-based, HEK293-NOX5, Amplex Red fluorescence (AID 1161). The conditions noted are these: HEK293-NOX5, ionomycin, 45 min, higher = more signal.
Chain of NADPH oxidase 5 (Homo sapiens) (Q96PH1 whole entry, looked up): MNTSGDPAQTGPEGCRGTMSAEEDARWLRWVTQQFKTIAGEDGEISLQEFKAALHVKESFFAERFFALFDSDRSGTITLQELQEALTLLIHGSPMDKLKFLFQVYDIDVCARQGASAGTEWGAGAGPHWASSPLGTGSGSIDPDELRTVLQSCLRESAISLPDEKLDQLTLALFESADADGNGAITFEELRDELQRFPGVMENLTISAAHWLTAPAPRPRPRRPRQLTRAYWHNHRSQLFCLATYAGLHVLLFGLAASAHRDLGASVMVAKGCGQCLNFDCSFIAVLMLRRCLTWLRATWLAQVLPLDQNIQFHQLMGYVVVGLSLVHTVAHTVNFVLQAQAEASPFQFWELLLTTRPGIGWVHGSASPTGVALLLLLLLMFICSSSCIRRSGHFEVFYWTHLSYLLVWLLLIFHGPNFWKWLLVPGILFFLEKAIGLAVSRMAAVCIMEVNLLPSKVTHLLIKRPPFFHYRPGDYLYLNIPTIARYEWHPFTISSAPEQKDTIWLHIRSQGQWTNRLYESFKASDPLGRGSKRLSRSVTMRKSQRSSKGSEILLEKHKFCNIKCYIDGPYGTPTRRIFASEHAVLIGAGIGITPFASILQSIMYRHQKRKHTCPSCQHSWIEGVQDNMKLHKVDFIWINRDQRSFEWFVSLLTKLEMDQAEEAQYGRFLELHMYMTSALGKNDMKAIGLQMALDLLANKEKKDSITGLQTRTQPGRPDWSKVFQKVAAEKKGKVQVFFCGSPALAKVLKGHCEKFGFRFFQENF

Chain of NADPH oxidase 2 (Homo sapiens) (P04839 whole entry, looked up): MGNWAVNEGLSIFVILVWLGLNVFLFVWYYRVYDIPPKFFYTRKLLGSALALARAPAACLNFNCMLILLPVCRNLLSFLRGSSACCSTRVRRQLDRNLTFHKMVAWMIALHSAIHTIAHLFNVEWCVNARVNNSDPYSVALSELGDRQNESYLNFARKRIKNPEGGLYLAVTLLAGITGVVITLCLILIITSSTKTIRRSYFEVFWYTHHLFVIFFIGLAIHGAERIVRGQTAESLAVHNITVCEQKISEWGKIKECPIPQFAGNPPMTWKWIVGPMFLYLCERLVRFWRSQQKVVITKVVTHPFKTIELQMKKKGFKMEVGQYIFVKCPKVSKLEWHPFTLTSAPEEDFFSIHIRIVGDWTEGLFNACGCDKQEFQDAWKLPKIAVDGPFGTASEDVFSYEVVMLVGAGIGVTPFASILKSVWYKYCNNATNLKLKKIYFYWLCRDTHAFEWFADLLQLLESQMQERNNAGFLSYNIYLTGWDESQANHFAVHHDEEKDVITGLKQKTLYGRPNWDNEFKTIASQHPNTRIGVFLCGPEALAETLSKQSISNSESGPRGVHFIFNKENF
Chain of NADPH oxidase 4 (Homo sapiens) (Q9NPH5 whole entry, looked up): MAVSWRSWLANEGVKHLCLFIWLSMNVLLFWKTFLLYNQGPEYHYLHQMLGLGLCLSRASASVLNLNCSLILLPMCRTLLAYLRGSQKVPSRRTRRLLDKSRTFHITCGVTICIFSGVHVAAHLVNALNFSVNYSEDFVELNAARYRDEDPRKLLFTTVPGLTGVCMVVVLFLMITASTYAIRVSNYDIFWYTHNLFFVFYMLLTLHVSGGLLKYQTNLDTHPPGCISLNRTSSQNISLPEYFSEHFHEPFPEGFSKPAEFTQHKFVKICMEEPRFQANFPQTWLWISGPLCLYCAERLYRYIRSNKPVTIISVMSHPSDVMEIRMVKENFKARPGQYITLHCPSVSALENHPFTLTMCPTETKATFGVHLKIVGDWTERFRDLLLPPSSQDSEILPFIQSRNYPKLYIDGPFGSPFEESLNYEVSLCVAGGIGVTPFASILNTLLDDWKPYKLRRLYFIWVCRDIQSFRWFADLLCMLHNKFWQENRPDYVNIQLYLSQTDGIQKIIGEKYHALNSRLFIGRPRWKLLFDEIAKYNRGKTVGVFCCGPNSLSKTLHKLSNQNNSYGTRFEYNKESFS
Chain of Streptavidin (Streptomyces avidinii) (P22629 whole entry, looked up): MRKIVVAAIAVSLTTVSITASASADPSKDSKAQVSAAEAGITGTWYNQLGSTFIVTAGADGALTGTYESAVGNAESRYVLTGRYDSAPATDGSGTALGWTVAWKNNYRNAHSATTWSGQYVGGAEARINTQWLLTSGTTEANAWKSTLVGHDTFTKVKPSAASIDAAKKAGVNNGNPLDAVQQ
Chain of Torsin-1A (Homo sapiens) (O14656 whole entry, looked up): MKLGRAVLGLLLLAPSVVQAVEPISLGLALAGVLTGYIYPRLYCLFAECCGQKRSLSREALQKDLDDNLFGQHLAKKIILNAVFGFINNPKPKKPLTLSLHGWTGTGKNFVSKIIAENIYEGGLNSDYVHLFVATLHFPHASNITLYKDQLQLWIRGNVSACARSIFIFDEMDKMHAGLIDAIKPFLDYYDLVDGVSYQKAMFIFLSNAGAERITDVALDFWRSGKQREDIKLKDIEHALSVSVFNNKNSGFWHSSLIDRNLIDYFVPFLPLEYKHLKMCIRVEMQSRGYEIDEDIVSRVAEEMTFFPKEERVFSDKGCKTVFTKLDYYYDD

On to `CC=CC(O)C1C=CC2C(=O)NC(=O)C2N1Nc1ccccn1` (stereo not given), for which the composite z-score in [1] was -0.11; in experiment [6], 0.149; in experiment [7] it was -0.0645; in the experiment with Torsin-1A (Homo sapiens) [8], 0.599; with Torsin-1A (Homo sapiens) [9], -0.164; in experiment [10] it was 0.77. Further, the composite z-score in experiment [12] was -0.0061. The z-score in [2] was 1.11 (inactive); in experiment [3], -0.587 (inactive); in experiment [4] it was -0.329 (inactive); in experiment [5], 0.701 (inactive); in experiment [11] it was -0.576 (inactive); in [13] it was -0.335 (inactive). The z-score was -0.0554 (inactive) in experiment [14]; 0.0091 (inactive) in experiment [15]; 0.998 (inactive) in experiment [16]; -0.966 in experiment [17]; -1.39 (inactive) in [18]; -1.87 (inactive) in [19]. The same compound returned a z-score in experiment [20] of -1.74.
Turning to `[N-]=[N+]=NCc1ccccc1[C@H]1OC(c2ccc(OCCCO)cc2)=N[C@@]1(Cc1ccccc1)C(=O)NCCN1CCOCC1`, the composite z-score in experiment [1] came out at 0.526; in [6] it was 1.13; in experiment [7], 0.555; with Torsin-1A (Homo sapiens) [8], 1.03; with Torsin-1A (Homo sapiens) [9], 0.604; in [10] it was 0.502. The composite z-score in [12] stood at 0.843. Also, the z-score in experiment [2] is -3.01 (inactive); in experiment [3] it was -0.206 (inactive); in experiment [4], 1.53 (inactive); in [5] it was -0.355 (inactive); in experiment [11], 0.694 (inactive); in experiment [13], 28.1 (active). For the same compound, the z-score in experiment [14] is 22.1 (active); in experiment [15], 3.64 (inactive); in [16], 3.74 (inactive); in [17] it was -0.281; in experiment [18] it was 0.0323 (inactive); in experiment [19], 1.93 (inactive). In experiment [20], this compound had a z-score of 1.58.
Regarding `CCCCCCCCCCC(O)C1C=CC2C(=O)N(C)C(=O)C2N1Nc1cc(OC)c(OC)c(OC)c1` (stereo not given), the composite z-score in experiment [1] is -0.131; in [6], 0.133; in experiment [7], 0.0086; with Torsin-1A (Homo sapiens) [8], -0.534; with Torsin-1A (Homo sapiens) [9] it was 0.0777; in experiment [10] it was -1.08. The composite z-score in experiment [12] came to 0.166. In addition, the z-score in experiment [2] is -2.56 (inactive); in experiment [3], 0.443 (inactive); in experiment [4], 0.819 (inactive); in experiment [5] it was -0.212 (inactive); in experiment [11], -1.99 (inactive); in [13], 13.6 (active). Further, the z-score in experiment [14] was 3.42 (inactive); in experiment [15], 0.214 (inactive); in [16] it was 2.15 (inactive); in [17], -0.635; in experiment [18] it was -2.1 (inactive); in [19], -4.98 (inactive). The z-score in experiment [20] is -0.944.
`CN(C)CCCC[C@@H]1NC(=O)[C@@H]2C[C@H](C(=O)O)[C@H](c3cccc(OCCO)c3)N2C1=O`: the composite z-score in experiment [1] is 0.471; in [6], -0.634; in experiment [7] it was -0.258; with Torsin-1A (Homo sapiens) [8], -0.0975; in the experiment with Torsin-1A (Homo sapiens) [9], -0.0752; in experiment [10] it was 0.212. This compound also returned a composite z-score in experiment [12] of -0.147. The z-score in experiment [2] was -0.37 (inactive); in experiment [3], -0.965 (inactive); in experiment [4], 1.11 (inactive); in experiment [5] it was 0.664 (inactive); in experiment [11] it was 0.408 (inactive); in experiment [13], 2.07 (inactive). Also, the z-score in experiment [14] was 0.2 (inactive); in experiment [15] it was -0.725 (inactive); in experiment [16], -0.0176 (inactive); in experiment [17] it was -0.564; in experiment [18], 1.11 (inactive); in [19], 0.306 (inactive). The same compound gave a z-score in [20] of 1.18.
